# Results from ChEMBL document CHEMBL4513216, “Probing the Open Global Health Chemical Diversity Library for Multistage-Active Starting Points for Next-Generation Antimalarials” (ACS Infect Dis, 2020).
# About 8,600 (12%) of roughly 69,000 compounds showed an effect of 50% or more. The sample holds strong results, similar compounds and a random draw of the others, so the mix is not that of the screen.
# Tested on: Plasmodium berghei
# Test: Screen against P. berghei liver stage (PbLuc), transformed with Luciferase, at 10uM
# Format: functional, HepG2
# Details: tested at 10 uM
row,Compound,INHIBITION [%]
1,CCCc1nnc(SCc2cc(=O)n3c4c(sc3n2)CCCC4)[nH]1,-4.35
2,CN(c1nccc(-c2cnc3sccn3c2=O)n1)C1CCCCC1,18.9
3,CC(C)C(Nc1nc(C(F)(F)F)nc2ccccc12)C(=O)O (stereo not given),22.3
4,CC(C)CN1C[C@@H]2CN(c3cnccn3)C[C@@H]2C1=O,21.3
5,Cc1nc(CN2CCN(C)C(=O)C23CCN(CC2CCCC2)CC3)cs1,49.4
6,Cc1nnc(N2C[C@H](Oc3ccccn3)[C@H]3OCCC[C@H]32)s1,-10.3
7,COc1ccc(CN2CCC3(CC2)CCN(CC2CC2)C3=O)cc1,52.4
8,Cn1cc(CN2CCCC23CCN(Cc2nccn2C)CC3)cn1,8.67
9,CCN(C)CC1CCN(C(=O)Nc2ccc(-c3csnn3)cc2)C1 (stereo not given),-32.3
10,Cc1ccnc(C2CCN(C(=O)c3cnn(C)c3)CC2)n1,50.3
11,Cc1ccc(-c2ccnc(N(C)CC3CCCN3C)n2)c(C)n1 (stereo not given),10.6
12,Cc1noc([C@]23COC[C@H]2CN(C(=O)Cc2ccsc2)C3)n1,38.5
13,CCOc1ccnc(N2CCN(C(=O)c3ccn(C)c(=O)c3)CC2)n1,4.71
14,Cc1cnc(C)c(N2CCCC(CC3CC3)(C(=O)O)C2)n1 (stereo not given),57.5
15,OCc1cc2ccccc2nc1N1CCCC1,16.8
16,COc1cccc(CNc2cc(C)nc(-c3ccncc3)n2)c1OC,85.2
17,CNC(=O)C1Cn2ccnc2C2(CCN(Cc3cccs3)CC2)O1 (stereo not given),46.2
18,O=c1cc2c(nn1CN1CCN(c3ccccc3)CC1)CCCC2,38.9
19,Cc1noc(C)c1CN1CCC2(CC1)CN(c1ccccn1)CCO2,-40.4
20,Cc1ccc(S(=O)(=O)NC(C)C#N)cc1Br (stereo not given),4.95
21,c1ccc(-c2ncc3c(n2)C2(CCN(c4ncccn4)C2)COC3)cc1 (stereo not given),-39.1
22,O=C(c1ccnc(C2CCNCC2)c1)N1CCCC(CO)C1 (stereo not given),23.9
23,CCCn1ccnc1CN1CCCC1c1cccc(-n2ccnc2)n1 (stereo not given),42.4
24,O=C(NCc1cn2cccnc2n1)C1CC(=O)N(Cc2ccccn2)C1 (stereo not given),37.6
25,Cc1ccc2c(c1)c(CNC(=O)C1CCCN(CC(N)=O)C1)nn2C (stereo not given),10.5
26,CN(C)C(=O)C1CN(Cc2cccs2)CCN(S(C)(=O)=O)C1 (stereo not given),32.8
27,CS(=O)(=O)N1CCC(c2nnc3ccc(C(=O)NC4CCC4)cn23)C1 (stereo not given),37.3
28,CCc1nc(NCCc2nc(C)c(C)s2)c2cnn(C)c2n1,27.6

row,Compound,INHIBITION [%]
1,CN1CCOC(CN(C(=O)CCCn2cccn2)c2nccs2)C1 (stereo not given),-14.6
2,O=C(C1CCCC1)N1C[C@@H](c2ccsc2)[C@@H]2CN(C3CCCC3)CC[C@@H]21,45.2
3,O=C(CCc1ccccc1)N1CCn2cc(CN3CCCC3)nc2C1,41.4
4,CN1CC2(CCN(Cc3ncc[nH]3)CC2)CC1=O,53.7
5,O=C(c1ccc(Cl)s1)N1CCC2(CNS(=O)(=O)c3cnccc3O2)C1 (stereo not given),21.7
6,OC[C@H]1CN(Cc2c(Cl)cncc2Cl)C[C@H]1CN1CCOCC1,-37.9
7,N[C@@H](Cc1c[nH]cn1)C(=O)N1CCC(Oc2ccc(F)cc2)CC1,42.8
8,NC(=O)N1Cc2nccn2CC(Cn2ncccc2=O)C1 (stereo not given),61.9
9,CCOc1ccnc(N2CCN(C(=O)c3ccoc3)CC2)n1,23.7
10,COc1ccc(NC(=O)CCNc2ncccn2)cn1,61
11,O=C(O)c1nnn(-c2cc(F)cc(F)c2)c1-c1ccncc1,16.8
12,CCOc1c(Br)cc(/C=C/c2ncc(C(=O)O)s2)cc1OC,-39.3
13,CC(C)CC(NC(=O)c1cccc(F)c1F)C(=O)Nc1cc[nH]n1 (stereo not given),-36.4
14,O=C(NCc1ccco1)c1[nH]nc2c1CS(=O)(=O)CC2,48.2
15,CC(C)Cn1cc(C(=O)NC2CCS(=O)(=O)C2)c2ccccc2c1=O (stereo not given),28.6
16,CC(=O)N1CCCC1c1cccc(Cc2ccccc2F)n1 (stereo not given),14.8
17,O=C(Nc1nc2c(s1)CN(S(=O)(=O)C1CC1)CC2)c1ccccn1,39.3
18,CN1CCN(C2COC3(CCN(Cc4cccs4)CC3)C2)CC1 (stereo not given),1.94
19,O=C(NCC(O)COc1ccccc1)Nc1nncs1 (stereo not given),53.1
20,CN1CCN(C(=O)c2cn3ccsc3n2)[C@H]2CS(=O)(=O)C[C@H]21,38.5
21,Cn1cccc1C(O)CNS(=O)(=O)c1ccccc1Br (stereo not given),-29.2
22,CSCc1cc(C(=O)NC2(C#N)CCSC2)ccc1F (stereo not given),-77.6
23,Cc1ccc(=O)n(CC2(O)CCN(Cc3cccs3)CC2)n1,-20.2
24,N[C@@H](Cc1ccccc1)c1nnc(S(=O)(=O)Cc2ccc(Cl)cc2)o1,15.4
25,Cc1nc(C2CCCN(C(=O)CCCn3cccn3)C2)sc1C (stereo not given),-23.9
26,COCC1CN(Cc2ccccn2)Cc2nn(C)cc21 (stereo not given),60.2
27,Cc1cccc2c1cnn2CCCNC(=O)C1CC1,66.5
